Experimental data as given in PubChem BioAssay.
The source made the active and inactive calls. Rule as the data show it, unless noted: active = inhibition above about 80%; inactive = the rest.

Assays:
[1] = LFS_MB_P medulloblastoma growth inhibition, cell-based, chromothripsis tumors, cisplatin or BGB combos (AID 1671449); details: LFS_MB_P medulloblastoma cells;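 also: cells exposed for 96 hours; 0% = vehicle DMSO and 100% = killing by high DMSO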
[2] = HDN33 neuroblastoma growth inhibition, cell-based, chromothripsis tumors, cisplatin or BGB combos (AID 1671450); details: HDN33 neuroblastoma cells, stronger effect = higher value;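 also: cells exposed to compound for four days; 0% = vehicle DMSO and 100% = cell killing by high DMSO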
[3] = ICB984 medulloblastoma cell growth inhibition, synergistic combos for chromothripsis tumors, cisplatin or BGB combos (AID 1671451; call rule not given here;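 also: cells exposed for 96 hours before readout; 0% = vehicle DMSO and 100% = killing by high DMSO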); details: ICB984 medulloblastoma cells, drug combinations, stronger effect = higher value
[4] = LFS_MB_1R medulloblastoma cell growth inhibition, synergistic combos for chromothripsis tumors, cisplatin or BGB combos (AID 1671452); details: LFS_MB_1R medulloblastoma cells, stronger effect = higher value;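 also: cells exposed for 96 hours before readout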
[5] = HTB85 osteosarcoma cell growth inhibition, synergistic combos for chromothripsis tumors, BGB or cisplatin IC20 combos (AID 1671453); details: HTB85 osteosarcoma cells, drug combinations, stronger effect = higher value;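 also: cells exposed for 96 hours before readout; 0% = vehicle DMSO and 100% = high DMSO killing control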
[6] = CRL2098 osteosarcoma cell growth inhibition, synergistic combos for chromothripsis tumors, BGB or cisplatin IC20 combos (AID 1671454); details: CRL2098 osteosarcoma cells, drug combinations, stronger effect = higher value;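 also: cells exposed for 96 h before readout; 0% = vehicle DMSO and 100% = killing by high DMSO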
[7] = HD-MB03 medulloblastoma cell growth inhibition, synergistic combos for chromothripsis tumors, BGB or cisplatin IC20 combos (AID 1671455; in the data active = inhibition above about 83%;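 also: 0% = vehicle DMSO and 100% = high DMSO as cytotoxic control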); details: HD-MB03 medulloblastoma cells, stronger effect = higher value
[8] = UWB1.289 ovarian carcinoma cell growth inhibition, synergistic combos for chromothripsis tumors, BGB or cisplatin combos (AID 1671456); details: UWB1.289 ovarian carcinoma cells, stronger effect = higher value;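 also: cells exposed to compound for four days; 0% = vehicle DMSO and 100% = killing by high DMSO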
[9] = LFS_MB_2R medulloblastoma cell growth inhibition, synergistic combos for chromothripsis tumors, cisplatin combos (AID 1671457); details: LFS_MB_2R medulloblastoma cells, stronger effect = higher value;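 also: cells exposed to compound for four days before readout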
[10] = MDA-MB-436 breast carcinoma cell growth inhibition, synergistic combos for chromothripsis tumors, BGB or cisplatin combos (AID 1671458; call rule not given here;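 also: cells exposed for 96 hours; 0% = vehicle DMSO and 100% = killing by high DMSO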); details: MDA-MB-436 breast carcinoma growth inhibition, drug combinations, stronger effect = higher value
[11] = UWB1.289_BRCA1 ovarian cancer growth, cell-based, BGB or cisplatin combinations (AID 1671459); details: UWB1.289 BRCA1 ovarian carcinoma, drug combinations, stronger effect = higher value
[12] = human astrocyte viability loss, single and combined drugs, cytotoxicity control for chromothriptic childhood tumor combination screen, cell-based, BGB or cisplatin IC20 combos (AID 1671460); details: Human astrocytes, drug combinations, stronger effect = higher value;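 also: cells exposed to compounds for 96 hours before viability readout; 0% = vehicle and 100% = killing control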
[13] = growth inhibition of BT084 medulloblastoma cells, cell-based, ICGC_MB145, cisplatin and BGB IC40 combos (AID 1671461); details: drug combinations, stronger effect = higher value;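 also: cells exposed to drugs for 96 hours; 0% = vehicle DMSO and 100% = high DMSO full killing control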
[14] = growth inhibition of RCMB18 medulloblastoma cells, cell-based, cisplatin and BGB IC40 combos (AID 1671462); details: stronger effect = higher value;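 also: cells exposed to compound for four days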
[15] = growth inhibition of CRL1545 osteosarcoma cells, cell-based, cisplatin and BGB IC20 combos (AID 1671464); details: stronger effect = higher value;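 also: cells exposed to compound for 96 hours before readout; 0% = vehicle DMSO and 100% = high DMSO killing control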
[16] = viability rescue of complex I mutant cybrids, primary screen, cell-based, galactose medium, ATP luminescence (AID 1645843;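 active = z-score of at least 1.8 in each of two replicates, scored against plate mean and spread of sample wells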;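 also: positive z means more ATP and so rescue of galactose-driven cybrid death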); details: complex I mutant cybrid cells, 72 h, stronger effect = higher value
[17] = at 0.5 µM, stronger effect = higher value
[18] = measured here: combination with BGB IC20, at 0.005 µM
[19] = measured here: combination with BGB IC40, at 0.005 µM
[20] = measured here: combination with BGB IC40, at 0.05 µM
[21] = measured here: combination with cisplatin, at 0.5 µM, stronger effect = higher value
[22] = measured here: combination with cisplatin, at 5 µM, stronger effect = higher value
[23] = measured here: with BGB IC20 combination, at 0.5 µM
[24] = measured here: with cisplatin IC20 combination, at 0.5 µM
[25] = measured here: 5 uM single agent, at 5 µM
[26] = measured here: combination with cisplatin, at 0.5 µM
[27] = measured here: combination with cisplatin, at 5 µM
[28] = measured here: with BGB IC20, at 0.5 µM
[29] = measured here: with BGB IC20, at 5 µM
[30] = measured here: with cisplatin IC20, at 0.5 µM
[31] = measured here: with cisplatin IC20, at 5 µM
[32] = measured here: combination with BGB at IC20, at 0.5 µM
[33] = measured here: combination with cisplatin at IC20, at 0.5 µM
[34] = measured here: combo with BGB at IC20, at 0.5 µM
[35] = measured here: combo with cisplatin at IC20, at 0.5 µM
[36] = measured here: inhibition with BGB combination, at 0.05 µM
[37] = measured here: inhibition with cisplatin combination, at 0.05 µM
[38] = measured here: BGB combination, at 0.5 µM
[39] = measured here: BGB combination, at 5 µM
[40] = measured here: cisplatin combination, at 0.5 µM
[41] = measured here: cisplatin combination, at 5 µM
[42] = BGB combination, concentration series, at 5 µM
[43] = cisplatin combination, concentration series, at 5 µM
[44] = measured here: combo with BGB IC20, at 0.5 µM
[45] = measured here: combo with cisplatin IC20, at 0.5 µM
[46] = cisplatin combination, at 0.5 µM
[47] = measured here: BGB IC40 combination 0.05 uM, at 0.05 µM
[48] = measured here: BGB IC40 combination, at 0.05 µM

Structure (SMILES): COc1ccc(-c2nc(-c3cc(C(F)(F)F)cc(C(F)(F)F)c3)n(Cc3ccc(C(N)=O)cc3)c2-c2ccc(OC)cc2)cc1
- inhibition [1, 17]: -25% (inactive)
- inhibition [1, 18]: -26.9%
- inhibition [1, 19]: -58.7%
- inhibition [1, 20]: -38.9%
- inhibition [1, 21]: -39.3%
- inhibition [1, 22]: -39.4%
- inhibition ([2]; BGB combo, at 5 µM): -37.8%
- inhibition ([2]; at 0.5 µM): 0.84% (inactive)
- inhibition ([2]; cisplatin combo, at 5 µM): -22.8%
- inhibition [2, 23]: 36.9%
- inhibition [2, 24]: -4.78%
- inhibition ([2]; single agent, at 5 µM): -31.8%
- inhibition ([3]; BGB IC20 combo, at 0.005 µM): -2.07%
- inhibition ([3]; BGB IC40 combo, at 0.005 µM): -30.8%
- inhibition ([3]; BGB IC40 combo, at 0.05 µM): -25.1%
- inhibition ([3]; at 0.5 µM): -9.24% (inactive)
- inhibition ([3]; cisplatin combo, at 0.05 µM): -31.6%
- inhibition ([3]; cisplatin combo, at 0.5 µM): -14.1%
- inhibition ([3]; cisplatin combo, at 5 µM): -32.9%
- inhibition [3, 25]: -2.84%
- inhibition ([4]; at 0.5 µM): -33.2% (inactive)
- inhibition [4, 20]: -28.8%
- inhibition [4, 26]: -57.5%
- inhibition [4, 27]: -46.5%
- inhibition ([5]; at 0.5 µM): -24.2% (inactive)
- inhibition [5, 28]: -10.5%
- inhibition [5, 29]: -7.08%
- inhibition [5, 30]: -32.4%
- inhibition [5, 31]: -14.9%
- inhibition ([5]; single agent, at 5 µM): 13.9%
- inhibition ([6]; at 0.5 µM): -66.2% (inactive)
- inhibition [6, 32]: -72.7%
- inhibition [6, 33]: -56.3%
- inhibition ([7]; at 0.5 µM): -5.54% (inactive)
- inhibition [7, 34]: -5.38%
- inhibition [7, 35]: 0.332%
- inhibition ([8]; at 0.5 µM): -10.7% (inactive)
- inhibition [8, 36]: -23.7%
- inhibition [8, 37]: -19.3%
- inhibition ([9]; at 0.5 µM): -16.7% (inactive)
- inhibition [9, 26]: -7.64%
- inhibition [9, 27]: -13.3%
- inhibition ([10]; at 0.5 µM): -7.79% (inactive)
- inhibition [10, 38]: -10.8%
- inhibition [10, 39]: -8.02%
- inhibition [10, 40]: -12.9%
- inhibition [10, 41]: -13.3%
- inhibition [11, 42]: 4.42%
- inhibition ([11]; at 0.5 µM): -9.42% (inactive)
- inhibition [11, 43]: 7.4%
- inhibition ([12]; at 0.5 µM): 5.71% (inactive)
- inhibition [12, 44]: 1.56%
- inhibition [12, 45]: 6.54%
- inhibition ([13]; at 0.5 µM): -7.83% (inactive)
- inhibition [13, 46]: -5.41%
- inhibition ([13]; cisplatin combination, at 5 µM): -208%
- inhibition [13, 47]: -36.9%
- inhibition ([13]; single agent, at 5 µM): -5.53%
- inhibition ([14]; at 0.5 µM): -23% (inactive)
- inhibition ([14]; cisplatin combo, at 5 µM): -55.8%
- inhibition [14, 48]: -13.9%
- inhibition [14, 26]: -29.4%
- inhibition ([14]; single agent, at 5 µM): -12.6%
- inhibition ([15]; at 0.5 µM): 21.1% (inactive)
- inhibition [15, 23]: -22.6%
- inhibition [15, 24]: 42.1%
- inhibition ([15]; single agent, at 0.05 µM): -21.9%
- inhibition ([15]; single agent, at 5 µM): -24.7%

Structure (SMILES): CCCCC(CC)CN1CCc2[nH]nc(C3CC3)c2C1 (stereo not given)
- z-score [16]: -0.03 (inactive)

Structure (SMILES): CCC1CN(C(=O)c2cc(-c3cnn(C)c3)nc3c(C)cccc23)CCN1C (stereo not given)
- z-score [16]: -0.31 (inactive)

Structure (SMILES): COc1ccccc1CNC(=O)Nc1nnc(C)s1
- z-score [16]: 4.88 (active)

Structure (SMILES): C=C1C2(C(=O)N3CCC(c4cccc(OC)c4OC)C3)CCC(C2)C1(C)C (stereo not given)
- z-score [16]: 1.19 (inactive)

Structure (SMILES): Cc1cc(C)cc(C(=O)NOCCCCCC(=O)NO)c1
- inhibition [1, 17]: -18.6% (inactive)
- inhibition [1, 18]: -25.1%
- inhibition [1, 19]: -71.8%
- inhibition [1, 20]: -38.3%
- inhibition [1, 21]: 23.3%
- inhibition [1, 22]: 101%
- inhibition ([2]; BGB combo, at 5 µM): 98%
- inhibition ([2]; at 0.5 µM): 16.4% (inactive)
- inhibition ([2]; cisplatin combo, at 5 µM): 99.6%
- inhibition [2, 23]: 11.9%
- inhibition [2, 24]: 14.2%
- inhibition ([2]; single agent, at 5 µM): 99.6%
- inhibition ([3]; BGB IC20 combo, at 0.005 µM): 3.29%
- inhibition ([3]; BGB IC40 combo, at 0.005 µM): -11.3%
- inhibition ([3]; BGB IC40 combo, at 0.05 µM): 93.2%
- inhibition ([3]; at 0.5 µM): -24.3% (inactive)
- inhibition ([3]; cisplatin combo, at 0.05 µM): 93.4%
- inhibition ([3]; cisplatin combo, at 0.5 µM): -27.8%
- inhibition ([3]; cisplatin combo, at 5 µM): -32.7%
- inhibition [3, 25]: -20.9%
- inhibition ([4]; at 0.5 µM): 21.5% (inactive)
- inhibition [4, 20]: -19%
- inhibition [4, 26]: 16.6%
- inhibition [4, 27]: 97%
- inhibition ([5]; at 0.5 µM): 15.3% (inactive)
- inhibition [5, 28]: 4.55%
- inhibition [5, 29]: 96.8%
- inhibition [5, 30]: 32.1%
- inhibition [5, 31]: 99.4%
- inhibition ([5]; single agent, at 5 µM): 98.4%
- inhibition ([6]; at 0.5 µM): -44.3% (inactive)
- inhibition [6, 32]: -68.4%
- inhibition [6, 33]: -43.7%
- inhibition ([7]; at 0.5 µM): 53.4% (inactive)
- inhibition [7, 34]: 36.6%
- inhibition [7, 35]: 95.8%
- inhibition ([8]; at 0.5 µM): 35% (inactive)
- inhibition [8, 36]: -9.28%
- inhibition [8, 37]: -8.14%
- inhibition ([9]; at 0.5 µM): 8.45% (inactive)
- inhibition [9, 26]: 32.9%
- inhibition [9, 27]: 102%
- inhibition ([10]; at 0.5 µM): 7.8% (inactive)
- inhibition [10, 38]: -12.2%
- inhibition [10, 39]: 42.5%
- inhibition [10, 40]: -3.09%
- inhibition [10, 41]: 53.9%
- inhibition [11, 42]: 92.6%
- inhibition ([11]; at 0.5 µM): 33.7% (inactive)
- inhibition [11, 43]: 110%
- inhibition ([12]; at 0.5 µM): 38% (inactive)
- inhibition [12, 44]: 37.9%
- inhibition [12, 45]: 25.6%
- inhibition ([13]; at 0.5 µM): 35.6% (inactive)
- inhibition [13, 46]: 32.4%
- inhibition ([13]; cisplatin combination, at 5 µM): 98.6%
- inhibition [13, 47]: -14.5%
- inhibition ([13]; single agent, at 5 µM): 105%
- inhibition ([14]; at 0.5 µM): 21.6% (inactive)
- inhibition ([14]; cisplatin combo, at 5 µM): 92.9%
- inhibition [14, 48]: -1.76%
- inhibition [14, 26]: 22.3%
- inhibition ([14]; single agent, at 5 µM): 89.9%
- inhibition ([15]; at 0.5 µM): 75.7% (inactive)
- inhibition [15, 23]: 64.9%
- inhibition [15, 24]: 80.7%
- inhibition ([15]; single agent, at 0.05 µM): 5.92%
- inhibition ([15]; single agent, at 5 µM): 72.3%
